KB-V1 cytotox: kills drug-selected multidrug resistant KB-V1 cells. 3.4% of 400,000 active. Potency, µM (titrated, usually from 46.1 µM), actives largely listed as cytotoxic. AID 1347076. KB-V1 MDR cells viability, CellTiter-Glo, 72 h; further: potency means the concentration at half of the fitted maximal effect; on the % scale 0 is the no-effect control and ±100 the full control effect; nearly all actives have a fitted effect of over 60% in size
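Cytotoxicity via CellTiter-Glo luminescence after 72 h compound exposure at 37 degrees C. Cells: drug-selected KB-V1 line, DMEM phenol-red free plus 10% FBS. Compounds tested at multiple concentrations; normalized data fitted to concentration-effect curves.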
KCNH2 3.1 block: blocks the human KCNH2 3.1 channel isoform | 0.95% of 340,000 active | activity change, % (tested at about 1.8 µM) | AID 720553 | U2OS KCNH2 3.1, thallium flux FluxOr; stronger effect = lower value;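 active means maximum activity change below -70%; inconclusive means maximum activity change from -70% to -50%; inactive means maximum activity change above -50%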;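 further: thallium influx rate constant from kinetic fluorescence after stimulation buffer; on the % scale 0 is the no-effect control and ±100 the full control effect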
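Normalized rate constant (relative to positive and negative DMSO controls) derived from a 2 min kinetic fluorescence read after stimulation; U2OS cells expressing the 3.1 isoform via virus at 1.77 x 10^8 /mL.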
KB-3-1 cytotox: kills parental KB-3-1 adenocarcinoma cells; KB-3-1 viability, CellTiter-Glo ATP luminescence, 72 h; Potency, µM (highest dose often 46.1 µM), usual class: cytotoxic; 1.4% of 400,000 active; further: potency means the concentration at half of the fitted maximal effect; on the % scale 0 is the no-effect control and ±100 the full control effect; nearly all actives have a fitted effect of over 60% in size
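KB-3-1 cells, DMEM (no phenol red) + 10% FBS; compound by pin transfer, 72 h, 37 °C. Readout: CellTiter-Glo luminescence after 10 min. Data normalized, curve-fitted.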
SW480 rerep: induces DNA re-replication in SW480 colon adenocarcinoma cells. SW480 DNA re-replication, Hoechst DNA content imaging, 48 h. Potency, µM (titrated, usually from 46.1 µM), inactives show top-dose re-replication activation, hits mostly activators. 1.8% of 340,000 active; further: potency means the concentration at half of the fitted maximal effect; % of control where 0% means no effect; nearly all actives have a fitted effect of over 55% in size
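DNA re-replication was detected as more nuclei of elevated Hoechst intensity after 48 hr exposure to compound (23 nL pinned per well of 250 cells).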
KCNH2 WT inh: blocks the wildtype human KCNH2 potassium channel | Q12809 | U2OS, BacMam KCNH2, thallium flux FluxOr; stronger effect = lower value | activity change, % at 1.84 µM | 0.37% of 340,000 active | AID 720551;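 active means maximum activity change below -70%; inconclusive means maximum activity change between -70% and -50%; inactive means maximum activity change above -50%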; further: on the % scale 0 is the no-effect control and ±100 the full control effect
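U2OS cells were transduced with wild-type KCNH2 virus (2.03 x 10^8 / mL) for 4 h at room temperature, then cultured overnight at 37 C. Thallium flux was read with FluxOr dye. Rate constants were normalized to DMSO controls.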
MCF10A rereplic: inducers of DNA re-replication in MCF 10A breast cells | MCF 10A DNA re-replication, Hoechst nuclear intensity, 48 h | Potency, µM (top dose mostly 46.1 µM), inactives show top-dose activity, positive = re-replication, actives largely listed as activators | 2.9% of 350,000 active | AID 624296; further: potency means the concentration at half of the fitted maximal effect; % of control where 0% means no effect; nearly all actives have a fitted effect of over 50% in size
* marks the source's active call; other numbers are inactive results; i = inactive; ? = inconclusive; / = no result shown; ! = not confirmed by another sample; [ ] = remark or other dose. A selection: hits, their analogues and other compounds. The true share with any hit is near 7.6%. Unless noted, the call rests on the fitted dose curve; in most records, active means well fitted curve in the direction sought with a large enough effect; inconclusive means small, poorly fitted or top-dose-only effect, or another doubt; inactive means no such curve, though single readings can be large; an effect the other way counts as inactive or inconclusive.

SMILES	KB-V1 cytotox	KCNH2 3.1 block	KB-3-1 cytotox	SW480 rerep	KCNH2 WT inh	MCF10A rereplic
COc1ccc(CCNS(=O)(=O)c2cc3c4c(c2)CCN4C(=O)CC3)cc1	i	7	i	-2%	4	8%
COc1cc2c(NC3CCN(C)CC3)nc(N3CCCN(C)CC3)nc2cc1OCCOCCN(C)C	?	/	i	/	/	/
O=C(NC1CCCCCC1)c1cccnc1Sc1ccccc1	23µM*	16	i	-2%	8	?
CCC(=O)OCC(=O)c1cc(C)n(-c2ccc(Br)cc2)c1C	15µM*	6	?	0%	6	-6%
Cc1cccc(C)c1NC(=O)CNC(=O)Cc1c[nH]c2ccccc12	i	5	i	0%	-106*	-2%
CCCC(C)C(=O)Nc1nc(C)c(-c2csc(Nc3ccccc3OC)n2)s1 (stereo unspecified)	i	/	i	7%	/	21µM*
CCOc1ccccc1-c1nc2c([nH]1)c(=O)n(C)c(=O)n2C	10µM*	-2	?	19%	3	2%
COC(=O)c1ccc(N2CN=C(c3ccc(C)cc3)NC2=S)cc1	i	0	i	-1%	11	26µM*
Cc1ccc(S(=O)(=O)N2CC(CO)=CCC2c2ccccc2)cc1 (stereo unspecified)	?	/	i	/	/	/
CCc1ccccc1N(C(=O)c1cccs1)C1C=CS(=O)(=O)C1 (stereo unspecified)	i	-10	i	?	-8	2.6µM*
COc1ccc(O)c(CN2CCC(n3nccc3NC(=O)CCOc3ccccc3)CC2)c1	?	-27	?	?	27	29%
COc1ccc(C)cc1NC(=O)CNC(c1ccccc1)c1ccccc1	i	28	i	25%	-2	?
CC1CCCCC1NS(=O)(=O)CCNC(=O)c1ccccc1 (stereo unspecified)	21µM*	-5	i	-3%	-4	-9%
CC/C(C)=N/NC(=O)c1[nH]c2ccc(C)cc2c1-c1ccccc1	i	-8	i	?	-7	12µM*
O=S(=O)(c1ccc(Br)cc1)N1CCCN(Cc2cccc(F)c2)CC1	i	-45	i	21µM*!	33	?
COc1ccc(CN(Cc2ccccn2)C(=O)CN2C(=O)C(C)Oc3ccccc32)cc1 (stereo unspecified)	2.1µM*	12	i	14%	-4	28%
CCCCCCCN1CCC(=O)N([C@H](CO)Cc2ccccc2)CC1	?	-109*	?	-11%	?	-3%
O=C(CN1CCN(S(=O)(=O)c2ccc(Br)s2)CC1)NCC1CCCCC1	i	2	i	/	6	/
Nc1cc(N)nc(SCc2ccccc2)n1	i	20	i	1%	4	-1%
CCN1CCN(c2ccccc2NC(=O)c2ccc(-n3cccn3)cc2)CC1	i	-15	i	-3%	2	21%
Cc1ccc(C(=O)NCc2ccc(N3CCN(C)CC3)cc2)cc1C	?	9	i	2%	-5	1.6µM*
Cc1cc2nc3c(=O)n(C4CCCCC4)c(=O)[nH]c3nc2cc1N	i	-14	i	?	-8	?
Cc1ccccc1OCc1nnc(SCC(=O)Nc2ccc3c(c2)OCO3)n1C	i	-11	i	-10%	2	?
O=C(c1ccc([N+](=O)[O-])cc1)N(Cc1cccs1)C1CCS(=O)(=O)C1 (stereo unspecified)	/	-101*	/	0%	31	25%
Cc1ccccc1NC(=O)c1ccc(CN2CCC(Cc3ccccc3)CC2)cc1	15µM*	-39	?	?	17	?
SMILES	KB-V1 cytotox	KCNH2 3.1 block	KB-3-1 cytotox	SW480 rerep	KCNH2 WT inh	MCF10A rereplic
CC(=O)N1Cc2cc(C(=O)NCC(F)(F)F)nc(-c3cccc(-c4cccnc4)c3)c2[C@H]1CCO	i	/	i	/	/	/
CCOc1ccc(C2CC(=O)NC2=O)cc1 (stereo unspecified)	i	5	i	-2%	-2	0%
COc1ccc(C2CC(C(F)(F)F)n3nc(C(=O)NCCCn4ccnc4)cc3N2)cc1OC (stereo unspecified)	i	0	i	-3%	3	-3%
CCOC1=C2CN(S(=O)(=O)c3ccc(C)cc3)C(c3ccccc3)CC2N(S(=O)(=O)c2ccccc2Cl)C(c2ccccc2)C1 (stereo unspecified)	i	/	i	/	/	/
Cc1cccc(NC(=O)c2cc3n(n2)C(C(F)(F)F)CC(c2ccc4c(c2)OCO4)N3)c1 (stereo unspecified)	12µM*	-11	i	9%	6	3%
COc1cccc(Cn2c(-c3nonc3N)nc3ccccc32)c1	12µM*	-17	2.9µM*	4.6µM*	-5	2.6µM*
Cc1cc(N2CCN(Cc3cn(C)nc3-c3cccc(Cl)c3)CC2)cc(C)n1	?	-19	9.2µM*	23µM*	9	?
O=C(/C=C/c1ccc(F)cc1)c1ccccc1Br	?	-5	23µM*	/	-7	?
CN(C)c1ccc(/C=C(\NC(=O)c2ccccc2)C(=O)NCCCn2ccnc2)cc1	i	-7	i	-7%	11	-5%
COc1ccc(-n2ncc3c(NCc4ccco4)ncnc32)cc1	21µM*	5	i	-4%	1	5%
O=C1CCN(Cc2ccccc2)CCN1[C@H](CO)Cc1ccccc1	?	8	i	5.2µM*	-10	-35%
Cc1ccccc1CN1CCN(S(=O)(=O)c2cccs2)CC1	i	-18	i	3%	-3	?
C=CCNC(=O)C(=O)Nc1ccc2c(c1)N(S(=O)(=O)c1cccs1)CCC2	23µM*	2	?	?	-6	?
COc1cc(NC(=O)c2cc(Cl)ccc2Cl)ccc1-c1cc2ccccc2oc1=O	?	3	i	3%	-18	?
CCOC1=NC(=C(c2ccccc2)c2ccccc2)OC1=O	i	-8	i	-16%	1	?
c1ccc(C2=Nn3c(nnc3-c3n[nH]c4c3CCC4)SC2)cc1	?	-27	i	-6%	0	?
CCn1c(SCc2cccc(C)c2)nnc1-c1ccccc1	15µM*	-9	i	-1%	-2	14%
CCc1ccc(CNC(=O)CCS(=O)(=O)Cc2ccc(C)cc2)cc1	i	-2	i	-22%	0	-2%
COc1ccc(NC(=O)C2Cc3c(-c4cccc(NC(C)=O)c4)ccnc3O2)cc1 (stereo unspecified)	?	/	4.1µM*	/	/	/
COc1cc(/C=N/NC(N)=O)c(Br)cc1OCC(=O)Nc1ccccc1C	i	-5	i	13%	3	?

Assay outcomes (PubChem BioAssay)
